Entries with a potency or affinity are not part of this list. Inconclusive results are not listed.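 The calls were made as follows: active = compounds lowering the FRET ratio whose fitted half-maximal concentration is at most twice their top tested dose; inconclusive = flat partial drop between 30 and 70 percent, or bad fit; inactive = the rest.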
The compounds below were run against Voltage-dependent L-type calcium channel subunit alpha-1D (Homo sapiens) (UniProt Q01668) (assay: inhibitors of CaV1.3 ICDI-IQ binding, dose response, cell-based, HEK293, YFP-IQ/CFP-ICDI FRET, cherry-picks (AID 1053205;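 also: 0% = median of neutral control wells and -100% = median of positive control wells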)). Settings: HEK293 YFP-IQ/CFP-ICDI FRET ratio, 10 min; series mostly up to 35 µM; FRET change, negative = inhibition: at the top concentration.
Sequence of Voltage-dependent L-type calcium channel subunit alpha-1D (Homo sapiens) (Q01668 whole entry, looked up): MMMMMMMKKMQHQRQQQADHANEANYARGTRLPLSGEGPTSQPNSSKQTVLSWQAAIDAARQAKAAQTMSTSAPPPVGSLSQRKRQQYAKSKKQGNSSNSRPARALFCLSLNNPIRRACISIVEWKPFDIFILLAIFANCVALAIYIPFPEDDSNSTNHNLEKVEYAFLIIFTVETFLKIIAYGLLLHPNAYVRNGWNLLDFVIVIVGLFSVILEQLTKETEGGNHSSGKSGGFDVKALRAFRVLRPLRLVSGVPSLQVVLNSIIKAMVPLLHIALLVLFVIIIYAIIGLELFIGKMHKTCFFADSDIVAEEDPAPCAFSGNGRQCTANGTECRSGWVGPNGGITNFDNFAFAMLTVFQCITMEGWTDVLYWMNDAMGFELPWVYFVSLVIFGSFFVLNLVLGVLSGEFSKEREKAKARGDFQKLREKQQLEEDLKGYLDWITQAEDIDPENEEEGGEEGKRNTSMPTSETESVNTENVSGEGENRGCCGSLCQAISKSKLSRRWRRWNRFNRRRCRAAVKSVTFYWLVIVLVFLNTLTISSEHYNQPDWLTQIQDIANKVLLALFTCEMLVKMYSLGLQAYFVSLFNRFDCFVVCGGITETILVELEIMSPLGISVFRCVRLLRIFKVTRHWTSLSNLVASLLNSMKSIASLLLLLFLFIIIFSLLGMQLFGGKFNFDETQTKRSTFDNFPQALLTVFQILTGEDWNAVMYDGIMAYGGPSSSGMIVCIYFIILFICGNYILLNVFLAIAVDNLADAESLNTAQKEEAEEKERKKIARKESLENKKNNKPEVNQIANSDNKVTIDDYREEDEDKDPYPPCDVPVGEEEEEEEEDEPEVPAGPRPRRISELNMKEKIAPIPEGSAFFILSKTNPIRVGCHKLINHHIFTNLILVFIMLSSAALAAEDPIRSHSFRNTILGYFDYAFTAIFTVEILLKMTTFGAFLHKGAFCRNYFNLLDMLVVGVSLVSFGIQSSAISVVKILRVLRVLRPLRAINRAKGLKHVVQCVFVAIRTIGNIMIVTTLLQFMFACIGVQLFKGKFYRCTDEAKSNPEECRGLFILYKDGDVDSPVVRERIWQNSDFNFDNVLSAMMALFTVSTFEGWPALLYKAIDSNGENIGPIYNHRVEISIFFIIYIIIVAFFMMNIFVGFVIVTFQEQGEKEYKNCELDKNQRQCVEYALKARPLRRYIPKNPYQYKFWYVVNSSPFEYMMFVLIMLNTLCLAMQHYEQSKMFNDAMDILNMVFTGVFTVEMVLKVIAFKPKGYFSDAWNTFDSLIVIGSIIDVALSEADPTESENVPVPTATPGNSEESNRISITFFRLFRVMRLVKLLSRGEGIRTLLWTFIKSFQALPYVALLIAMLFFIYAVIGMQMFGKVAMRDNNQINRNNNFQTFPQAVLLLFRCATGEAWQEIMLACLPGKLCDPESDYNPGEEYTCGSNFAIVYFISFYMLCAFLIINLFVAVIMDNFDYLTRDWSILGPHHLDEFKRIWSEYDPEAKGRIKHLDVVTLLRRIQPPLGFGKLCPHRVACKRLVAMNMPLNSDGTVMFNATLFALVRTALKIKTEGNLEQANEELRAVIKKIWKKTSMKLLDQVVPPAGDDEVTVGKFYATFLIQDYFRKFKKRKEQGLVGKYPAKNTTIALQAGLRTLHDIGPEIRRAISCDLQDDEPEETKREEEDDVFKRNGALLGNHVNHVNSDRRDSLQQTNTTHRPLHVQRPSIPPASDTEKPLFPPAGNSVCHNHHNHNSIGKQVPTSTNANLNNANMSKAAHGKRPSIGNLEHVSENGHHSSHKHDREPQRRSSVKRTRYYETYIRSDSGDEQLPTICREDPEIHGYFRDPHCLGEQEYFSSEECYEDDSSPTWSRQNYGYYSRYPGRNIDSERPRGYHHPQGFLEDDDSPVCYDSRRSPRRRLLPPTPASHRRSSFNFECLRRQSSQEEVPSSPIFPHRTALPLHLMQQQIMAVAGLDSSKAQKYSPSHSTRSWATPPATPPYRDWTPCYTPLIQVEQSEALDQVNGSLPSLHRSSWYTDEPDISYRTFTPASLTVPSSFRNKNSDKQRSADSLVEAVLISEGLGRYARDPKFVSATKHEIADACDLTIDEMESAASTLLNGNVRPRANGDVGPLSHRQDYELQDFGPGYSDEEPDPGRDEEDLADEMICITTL

FRET change, negative = inhibition, inactive:
CCN(c1ccccc1)S(=O)(=O)c1ccc(OC)c(NC(=O)CN(C)C)c1 10.1%
Cc1c(C(=O)NCc2cccc(C(F)(F)F)c2)sc(=O)n1Cc1ccc(C(=O)N(C)C)cc1 -8.19%
Cc1cc(C)nc(SCC(=O)Nc2ccc(S(=O)(=O)Nc3onc(C)c3C)cc2)n1 1.97%
CN1CCN(c2nc3ccccn3c(=O)c2/C=C(\C#N)S(=O)(=O)c2ccccc2)CC1 37.4%
O=C(Nc1ccc2c(c1)OCCO2)c1ccc(NC(=O)C2CCCO2)cc1 (stereo unspecified) 145%
CN(C)/C=C/C(=O)c1c(F)cccc1F 12.1%
COCc1cc(C)nc(SCC(=O)Oc2ccc(Cl)cc2)c1C#N 0.592%
N#CC1=C(N)OC2=C(C(=O)CCC2)C1c1cc2c(cc1Br)OCO2 (stereo unspecified) -32.1%
CCN1CCc2c(sc(NC(=O)Nc3ccc(Cl)c(Cl)c3)c2C(N)=O)C1 339%
COc1ccccc1N1CCN(C2CCC(C)CC2)CC1 (stereo unspecified) -7.09%
Cc1ccc(-n2c(C)cc(/C=N/NC(=O)Cn3c4ccccc4c(=O)c4ccccc43)c2C)cc1 19.5%
CCCn1c(=N)c(S(=O)(=O)c2ccccc2)cc2c(=O)n3ccccc3nc21 457%
O=C(NCc1cc(C(F)(F)F)ccc1Cl)c1cccc2c1C(=O)c1ccc(Cl)cc1S2(=O)=O 11.7%
CNNC(=S)NC1CC2CC1C1C=CCC21 (stereo unspecified) 4.34%
Cc1ccc(C(=O)OCC(=O)Nc2c(C)nn(-c3ccccc3)c2C)c(O)c1 15.9%
CCC(C)n1c(=N)c(C#N)cc2c(=O)n3cc(C)ccc3nc21 (stereo unspecified) 176%
CC1CCCCC1NC(=O)CN1C(=O)c2cccc(N)c2C1=O (stereo unspecified) 321%
O=C(c1cccc(Cl)c1)N1CCC(=O)N(C(COCc2ccccc2)Cc2ccccc2)CC1 (stereo unspecified) 5.96%
Cc1ccc(S(=O)(=O)c2cc3c(=O)n4ccccc4nc3n(C)c2=N)cc1 187%
Cc1cccc2sc(NNC(=O)c3ccc(S(=O)(=O)N4CCCC(C)C4)cc3)nc12 (stereo unspecified) -1.05%
N#Cc1c(NCCCO)nc(NCc2ccccc2)c2c1CCN(Cc1ccccc1)C2 42.7%
CCCCn1nc(NC(=O)c2cccs2)c2cc3cc(OC)ccc3nc21 490%
Cc1noc(C)c1S(=O)(=O)N(CC(=O)N1CCCCCC1)c1ccc(C(C)C)cc1 150%
CCN(CC)CCCNc1nc(C)cc(COC)c1C#N -0.747%
[O-]/[N+](=C/c1ccccc1)c1ccccc1 -4.36%
CC(=O)Nc1cccc(-c2ccnc3c2CC(C(=O)NCc2cccc(Cl)c2)O3)c1 (stereo unspecified) 10.8%
CCC(=O)NCCCNc1nc2c(C)cccc2cc1C#N 78.8%
Cc1cc(-c2ccccc2)c2ccc(NC(=O)C(C)(C)C)nc2n1 18.8%
Cn1cc(C(c2ccccc2OCC(=O)O)c2cn(C)c3ccccc23)c2ccccc21 12.7%
COc1ccc(C[C@H]2CN3C(=NC[C@@H]3Cc3ccccc3)N2CCNC(=O)CCC2CCCCC2)cc1 29.9%
Cc1nc2ccccc2c2oc(C(=O)NCCCN3CCC(C)CC3)cc12 5.53%
CCOC(=O)c1cc(-c2ccccc2)sc1NC(=O)CSc1nnc(N)s1 29.3%
COc1cc2sc3cc(NCC[C@@H]4CCCN4C)ccc3c(=O)c2cc1OC 54% [at 16 µM]
O=C(O)C1=CC[C@@H](c2ccc(Cl)cc2)N(S(=O)(=O)c2ccc(Cl)cc2)[C@H]1c1ccc(F)cc1 4.82%
CCc1nnc(NC(=O)c2ccc(-c3ccccc3F)o2)s1 7.19%
CCOC1=NN(c2ncc(C(F)(F)F)cc2Cl)C(=O)C1 19%
